Measurements taken from PubChem BioAssay AID1159580 (chemical genetic matrix, 2015).
Where “and” joins values, the source holds several entries; their conditions need not be identical. Equal values may be shown once. Screen size: about 5,500 compounds; about 2,000 (36%) were called active. About 18% were inconclusive and are not listed. Rule as the data show it: active = normalized growth mostly below about 0.91 (no sharp cut-off); inconclusive = no clear call, values can overlap the other calls; inactive = mostly above about 0.92. Some of the results follow.

Test: chemical genetic growth profiling, strain panel (AID 1159580);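 also: tested at 20 µM; growth read once vehicle control cultures reached saturation at 30 °C; 1 = growth at the plate median or of vehicle wells; lower values mean less growth of the strain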
Settings: S. cerevisiae deletion strains, growth OD

Measured: normalized growth

COc1ccc2c(c1OC)C(=O)OC2[C@H]1c2c(cc3c(c2OC)OCO3)CCN1C (some centres not stated)
inactive: locus YAL013W, strain DEP1, hits give low values 1.01 | locus YAL021C, strain ccr4, hits give low values 1.02 | locus YAL026C, strain drs2, hits give low values 1.02 | locus YAL030W, strain snc1, hits give low values 1.02 | locus YBL061C, strain skt5, hits give low values 1.01 | locus YBR009C, strain hhf1, hits give low values 1.02 | locus YBR021W, strain FUR4, hits give low values 1.01 | locus YBR023C, strain chs3, hits give low values 1.02 | locus YBR171W, strain sec66, hits give low values 1.01 | locus YBR229C, strain ROT2, hits give low values 1.01 | locus YBR231C, strain swc5, hits give low values 1.01 | locus YBR279W, strain paf1, hits give low values 1.01 | locus YCL011C, strain gbp2, hits give low values 1.02 | locus YCL016C, strain dcc1, hits give low values 1.02 | locus YCL029C, strain bik1, hits give low values 0.987 | locus YCL061C, strain MRC1, hits give low values 1.01 | locus YCL069W, strain vba3, hits give low values 1.01 | locus YCR088W, strain abp1, hits give low values 1.01 | locus YDL005C, strain med2, hits give low values 0.995 | locus YDL035C, strain GPR1, hits give low values 1.01 | locus YDL040C, strain nat1, hits give low values 1 | locus YDL074C, strain BRE1, hits give low values 1.04 | locus YDL101C, strain DUN1, hits give low values 1 | locus YDL134C, strain PPH21, hits give low values 1.01 | locus YDL185W, strain tfp1, hits give low values 0.966 | locus YDL192W, strain arf1, hits give low values 0.968 | locus YDR001C, strain nth1, hits give low values 1 | locus YDR069C, strain doa4, hits give low values 1.02 | locus YDR101C, strain arx1, hits give low values 0.995 | locus YDR137W, strain rgp1, hits give low values 1.04 | locus YDR159W, strain sac3, hits give low values 0.953 | locus YDR162C, strain NBP2, hits give low values 0.983 | locus YDR195W, strain ref2 0.993 | locus YDR297W, strain sur2, hits give low values 1.02 | locus YDR318W, strain mcm21, hits give low values 0.965 | locus YDR334W, strain swr1, hits give low values 1 | locus YDR335W, strain msn5, hits give low values 1.01 | locus YDR388W, hits give low values 0.985 | locus YDR392W, strain spt3, hits give low values 0.892 | locus YDR502C, strain sam2, hits give low values 0.984 | locus YEL003W, strain gim4, hits give low values 1.02 | locus YEL037C, strain rad23, hits give low values 1 | locus YEL061C, strain CIN8 (second series), hits give low values 0.996 | locus YEL061C, strain CIN8, hits give low values 1 | locus YER015W, strain faa2, hits give low values 1.01 | locus YER016W, strain bim1, hits give low values 1 | locus YER110C, hits give low values 0.994 | locus YER111C, strain swi4, hits give low values 1.01 | locus YER155C, strain BEM2 (second series), hits give low values 0.98 | locus YER155C, strain BEM2, hits give low values 0.992 | locus YER167W, strain BCK2, hits give low values 1 | locus YFR010W, strain ubp6, hits give low values 1 | locus YGL078C, strain dbp3, hits give low values 0.989 | locus YGL086W, strain mad1, hits give low values 1.01 | locus YGL167C, strain pmr1, hits give low values 1.01 | locus YGL173C, strain kem1, hits give low values 1.01 | locus YGL227W, strain vid30, hits give low values 1.01 | locus YGL240W, strain doc1, hits give low values 1.02 | locus YGL248W, strain PDE1, hits give low values 1.01 | locus YGL253W, strain hxk2, hits give low values 1.02 | locus YGR135W, strain pre9, hits give low values 0.986 | locus YGR252W, strain gcn5, hits give low values 1.19 | locus YHR013C, strain ard1, hits give low values 1.02 | locus YHR027C, strain rpn1, hits give low values 1.01 | locus YHR030C, strain SLT2, hits give low values 0.995 and 0.993 | locus YHR079C, strain IRE1 (second series), hits give low values 0.978 | locus YHR079C, strain IRE1, hits give low values 0.999 | locus YHR094C, strain hxt1, hits give low values 0.988 | locus YHR129C, strain ARP1, hits give low values 0.999 | locus YHR142W, strain chs7, hits give low values 1 | locus YHR200W, strain rpn10, hits give low values 0.98 | locus YIL066C, strain RNR3, hits give low values 1.01 | locus YIL073C, strain SPO22, hits give low values 0.857 | locus YIL125W, strain kgd1, hits give low values 0.986 | locus YIR030C, strain dcg1, hits give low values 0.997 | locus YJL092W, strain hpr5, hits give low values 1.01 | locus YJL095W, strain BCK1 (second series), hits give low values 1.01 | locus YJL095W, strain BCK1, hits give low values 1.02 and 1 | locus YJL115W, strain asf1, hits give low values 1.01 | locus YJL129C, strain trk1, hits give low values 0.995 | locus YJL134W, strain LCB3, hits give low values 0.996 | locus YJL154C, strain vps35, hits give low values 1.02 | locus YJL164C, strain tpk1, hits give low values 1.03 | locus YJL166W, strain qcr8, hits give low values 1 | locus YJL168C, strain set2, hits give low values 0.987 | locus YJL187C, strain SWE1 (second series), hits give low values 0.997 | locus YJL187C, strain SWE1, hits give low values 1.02
